# Screens: PubChem BioAssay, National Center for Advancing Translational Sciences (NCATS)
# IMPase inh: qHTS Assay for Identifying the Cell-Membrane Permeable IMPase Inhibitors | AID 901, 2007 | 120,000 tested, under 10 active | Inositol monophosphatase 1 (Rattus norvegicus), P97697 | inhibition (IP1 accumulation), % at 46.1 µM | CHO-M1 cells, IP1 accumulation, HTRF TR-FRET ratio; active = well fitted curve in the direction sought with a large enough effect in the signal ratio, not every such curve was filed as active; inconclusive = small, poorly fitted or top-dose-only effect, or a change in a side signal; inactive = no such curve, though single readings can be large or run the other way; the % refers to the signal ratio;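 note: cells stimulated with carbachol in lithium chloride buffer; higher means more IMPase inhibition seen as more IP1 and lower FRET ratio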
#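 In this qHTS, compounds (final up to 46 uM) act on CHO-M1 cells that are then activated through the M1 receptor with carbachol, in pH 7.4 buffer containing 50 mM LiCl, for 30 min. IP1 accumulation is quantified by the IP-One immunoassay.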
# 12-hLO inh: qHTS Assay for Inhibitors of 12-hLO (12-human lipoxygenase); purified 12-hLO, xylenol orange hydroperoxide absorbance; Potency, µM (highest dose often 57.1 µM), actives largely listed as inhibitors; 0.12% of 150,000 active; AID 1452, 2008; note: nearly all actives have a fitted effect of over 55% in size
# Target sequence (P18054 whole entry, looked up): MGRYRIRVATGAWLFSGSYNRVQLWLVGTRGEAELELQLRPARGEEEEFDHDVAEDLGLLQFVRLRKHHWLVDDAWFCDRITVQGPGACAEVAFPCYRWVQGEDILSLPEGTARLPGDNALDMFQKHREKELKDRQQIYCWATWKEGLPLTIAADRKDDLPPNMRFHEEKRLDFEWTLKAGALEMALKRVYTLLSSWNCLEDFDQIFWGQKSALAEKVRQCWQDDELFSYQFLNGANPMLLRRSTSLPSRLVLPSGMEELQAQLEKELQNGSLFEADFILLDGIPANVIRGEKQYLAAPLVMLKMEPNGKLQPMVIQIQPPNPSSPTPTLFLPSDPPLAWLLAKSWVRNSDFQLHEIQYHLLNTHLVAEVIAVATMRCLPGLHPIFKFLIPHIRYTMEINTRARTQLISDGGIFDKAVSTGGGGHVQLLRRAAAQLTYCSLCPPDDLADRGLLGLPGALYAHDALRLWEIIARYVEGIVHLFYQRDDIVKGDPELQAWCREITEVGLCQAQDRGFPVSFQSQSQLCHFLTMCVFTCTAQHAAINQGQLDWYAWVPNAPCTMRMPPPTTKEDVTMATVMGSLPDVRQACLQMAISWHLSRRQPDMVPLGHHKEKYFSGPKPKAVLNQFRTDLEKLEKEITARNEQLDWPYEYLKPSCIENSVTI
#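 Hydroperoxide output read as Fe(III)-xylenol orange absorbance, 573-to-405 nm ratio, after 30 min reaction with 40 uM arachidonic acid. Enzyme: 150 nM purified human 12hLO, 15 min compound preincubation; 25 mM Hepes pH 7.0, room temperature.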
# ALDH1A1 inh: qHTS Assay for Inhibitors of Aldehyde Dehydrogenase 1 (ALDH1A1); Aldehyde dehydrogenase 1A1 (Homo sapiens), P00352; Purified ALDH1A1, NADH fluorescence, propionaldehyde substrate; Potency, µM (titrated, usually from 75.3 µM), most hits filed as inhibitors; 7.3% of 220,000 active; active = well fitted inhibition curve with a large enough effect, not every such curve was filed as active; inconclusive = small, poorly fitted or top-dose-only effect, or another doubt; inactive = no such curve, though single readings can be large or run the other way
# NPSR antag: qHTS Assay for Antagonists of the Neuropeptide S Receptor: cAMP Signal Transduction. 1% of 220,000 active. Q6W5P4. AID 1461, 2008. Potency, µM (titrated, usually from 38.3 µM), most hits filed as inhibitors. CHO-NPSR cells, cAMP TR-FRET, antagonist mode; note: nearly all actives have a fitted effect of over 50% in size
# HPGD inh: qHTS Assay for Inhibitors of HPGD (15-Hydroxyprostaglandin Dehydrogenase); 4.3% of 150,000 active; purified HPGD, NADH fluorescence kinetic, PGE2 substrate; 15-hydroxyprostaglandin dehydrogenase [NAD(+)] (Homo sapiens), P15428; AID 894, 2007; Potency, µM, usual class: inhibitors; active = well fitted inhibition curve with a large enough effect, not every such curve was filed as active; inconclusive = small, poorly fitted or top-dose-only effect, or another doubt; inactive = no such curve, though single readings can be large or run the other way
#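 20 nM HPGD preincubated 15 min at room temperature with compound in 50 mM Tris-HCl pH 8, 0.01% Tween 20. Started with 1 mM NAD+ and 30 uM prostaglandin E2; NADH fluorescence (360/450 nm) read 5 times over 30-s intervals, last minus first.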
# IMPase Li cell: qHTS Assay for Identifying the Cell-Membrane Permeable IMPase Inhibitors: Potentiation with Lithium. CHO-M1 cells, IP1 TR-FRET (IP-One), carbachol + lithium. Potency, µM (top dose mostly 59.4 µM), most hits filed as inhibitors. 0.35% of 210,000 active;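 note: IP1 builds up when IMPase is blocked and the TR-FRET signal falls; nearly all actives have a fitted effect of over 50% in size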
#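 CHO cells stably expressing M1 receptor (2000/well) were cultured 16–30 h, then exposed to compounds with a small lithium addition for 30 min at 37C. IP1 was measured by TR-FRET competition; AC50 from Hill fits.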
# A number is an active result; i = inactive; ? = inconclusive; nt = no result given; [ ] = remark or other dose. The list is not random: actives were taken first. Their share in the collection is about 8.9%. Unless noted, calls come from the whole dose curve; as a rule, active = well fitted curve in the direction sought with a large enough effect; inconclusive = small, poorly fitted or top-dose-only effect, or another doubt; inactive = no such curve, though single readings can be large; an effect the other way counts as inactive or inconclusive.
SMILES,IMPase inh,12-hLO inh,ALDH1A1 inh,NPSR antag,HPGD inh,IMPase Li cell
CC(C)CC(NC(N)=O)C(=O)Nc1ccc2c(c1)OCO2 (centres undefined),nt,nt,18µM,i,nt,i
c1ccc2[nH]c(CN3CCCCCC3)nc2c1,i,i,i,i,i,i
CCOC(=O)c1oc2ccccc2c1CN1CCN(C(=O)c2ccccc2)CC1,i,i,20µM,i,i,i
CCN1CCN(c2ccc([N+](=O)[O-])c(Sc3nc4ccccc4[nH]3)c2)CC1,i,i,i,i,nt,nt
Cc1[nH]c(=S)sc1Cc1ccc(F)cc1,nt,i,?,i,15.8µM,i
COc1ccc(NC(=O)CN2CCN(CC(=O)Nc3ccccc3F)CC2)cc1OC,?,i,22µM,i,i,i
CCOc1ccc2[nH]c(=O)c(CN(CCc3ccccc3)C(=O)N3CCOCC3)cc2c1,i,i,?,i,?,i
COc1ccc(-c2cc(C(=O)Nc3sc4c(c3C#N)CCCC4)c3ccccc3n2)cc1OC,i,i,i,i,i,i
CCOC(=O)C1(CCCc2ccccc2)CCN(C(=O)Cc2nonc2C)CC1,nt,nt,?,i,nt,i
CC1=NOC(=O)/C1=C\c1ccc2c(c1)OCO2,nt,nt,13µM,i,nt,i
Cn1c(N/N=C\c2cccc(O)c2)cc(=O)n(C)c1=O,i,i,i,i,i,i
O=C(CP(=O)(O)CC(=O)c1ccccc1)c1ccccc1,nt,nt,i,i,nt,i
O=C(/C=C/c1ccccc1Cl)N(Cc1ccc(Cl)cc1)C1CCS(=O)(=O)C1 (centres undefined),nt,i,i,i,i,i
COc1cccc(CNc2ncn[nH]2)c1OCc1ccccc1F,nt,nt,?,i,nt,i
Cc1ccc(-n2c(N)c(C#N)c(-c3ccc(Cl)cc3)c(C#N)c2=O)cc1,?,i,?,?,?,28µM
Brc1ccc(C2Nc3cccc4cccc(c34)N2)o1,i,i,4.5µM,i,?,i
CCCCc1cc2c(cn1)=C(OC(=O)c1ccc(Cl)nc1)C(C)(OC(=O)CC)C(=O)C=2 (centres undefined),nt,i[11.4 µM],3.2µM,nt,i,i
Oc1ccccc1/C=N/Nc1ccnc(SCc2ccccc2)n1,nt,i,i,i,28µM,i
Cc1ccc(S(=O)(=O)/C(C#N)=C/c2c(N3CCC(C(N)=O)CC3)nc3c(C)cccn3c2=O)cc1,i,?,?,?,3.5µM,i
O=C(O)C(Oc1ccc2c3c(c(=O)oc2c1)CCC3)c1ccccc1 (centres undefined),i,i,?,i,?,i
Cc1ccc(NC(=O)CSC(N)=O)cc1Cl,i,i,3.5µM,i,i,i
COc1ccccc1N(C)S(=O)(=O)c1ccc(C(=O)NCC(C)C)cc1,i,i,i,i,25µM,i
O=C(c1ccccc1)c1ccc2nc(N3CCN(c4ccccc4)CC3)c3nncn3c2c1,i,nt,nt,nt,nt,nt
CCN(CC)c1nc(N)c2c(N)n(-c3ccccc3C)c(=S)c(C#N)c2c1C#N,i,i,?,i,20µM,i
COc1ccc(S(=O)(=O)Nc2ccc(F)c(F)c2)cc1Cl,i,i,?,i,i,i
SMILES,IMPase inh,12-hLO inh,ALDH1A1 inh,NPSR antag,HPGD inh,IMPase Li cell
O=C(NCCCN1CCCC1)[C@H](CSCc1ccccc1)N1Cc2ccccc2C1=O,nt,nt,nt,i,nt,nt
COc1cc(C(=O)Oc2ccc3c(OC)c4ccoc4nc3c2OC)cc(OC)c1OC,nt,nt,i,nt,i,i
Cc1ccc(N2C(=O)C3C4C=CC(CNC(=S)Nc5ccc(F)cc5)(O4)C3C2=O)cc1 (centres undefined),nt,i,0.398µM,i,17.8µM,i
CC1CCCC(NC(=O)COC(=O)Cc2ccsc2)C1C (centres undefined),i,i,i,i,i,i
CCN(CC(=O)Nc1c(F)cccc1F)C(=O)Cc1ccccc1,nt,nt,i,i,nt,i
CN1CCN(Cc2c(O)ccc3cc(Br)ccc23)CC1,nt,nt,25.1µM,i,nt,i
N#Cc1c(NC(=O)CSc2nnnn2C2CCCC2)sc2c1CCCC2,i,i,3.5µM,i,i,i
CCCCNC(=O)N(CC)c1c(N)n(Cc2ccccc2)c(=O)[nH]c1=O,nt,nt,i,i,nt,i
O=C(c1ccncc1)c1ccc(N2CCN(C3CC(=O)N(Cc4cccs4)C3=O)CC2)cc1 (centres undefined),nt,nt,?,i,nt,i
CN(C)C1C(=O)C(C(N)=O)=C(O)[C@@]2(O)C(=O)C3=C(O)c4c(O)ccc(Cl)c4C(O)[C@H]3C[C@@H]12 (some centres undefined),nt,i,i,nt,i,i
O=S(=O)(CCSc1nc2ccccc2o1)Cc1ccccc1,i,i,20µM,i,i,i
CC(C)Cn1c(N)c(C(=O)CSc2cc(Cl)ccc2Cl)c(=O)n(C)c1=O,nt,i,i,i,i,i
Fc1ccc(C(c2nnnn2Cc2ccco2)N2CCN(C3CCCCC3)CC2)cc1 (centres undefined),i,i,?,i,i,i
COC(=O)c1c(CSc2ccc(Cl)cc2)noc1C(=O)NCc1ccco1,i,i,?,i,22µM,i
Cc1nn(C)c(C)c1NC(=O)CSc1nc(C2CC2)nc2c1cnn2-c1ccccc1,i,i,i,i,i,i
Cc1ccc(C)c(S(=O)(=O)Nc2ccc(O)cc2)c1,i,i,?,i,i,i
O=C1c2c([N+](=O)[O-])cc([N+](=O)[O-])cc2S(=O)N1Cc1ccccc1 (centres undefined),nt,nt,3.5µM,i,nt,i
CN(Cc1ccccc1)c1nc(-c2ccc([N+](=O)[O-])cc2)nc2ccccc12,i,i,i,?,i,i
CN(CCc1ccccn1)c1ccc2c(c1)Cc1ccccc1-2,nt,i[11.4 µM],i[13.5 µM],nt,i,i
CCOC(=O)c1[nH]c(CSc2nnnn2-c2ccccc2C)c(C(=O)OCC)c1C,i,i,3.55µM,i,i,i
Cc1ccc(S(=O)(=O)NCC(=O)OCN2C(=O)c3ccccc3C2=O)cc1,i,i,4µM,i,i,i
Cc1cccc(-n2nnnc2SCC(=O)Nc2cccc(S(N)(=O)=O)c2)c1,nt,nt,7.9µM,i,nt,nt
CC1CN(c2ccc(Oc3ccccc3)cc2)c2nc3c(c(=O)[nH]c(=O)n3C)n2C1 (centres undefined),i,i,i,i,35µM,i
CCOC(=O)c1sc(NC(=O)c2cc(-c3ccccc3C)nc3ccccc23)c(C#N)c1C,i,i,8.9µM,i,16µM,i
CC(=O)Nc1ccc(C(=O)CSc2nnc(-c3ccc(O)cc3)n2CC2CCCO2)cc1 (centres undefined),i,i,?,i,i,i
O=S(=O)(c1cccc(F)c1)N1CCN(C(=S)NCc2ccccc2)CC1,nt,nt,14µM,i,nt,i
Oc1sc(C=Nc2ccc(F)cc2)c2ccccc12,i[1.84 µM],?,?,?,i,i
